Screening results: PubChem BioAssay, several laboratories
NTR1 ag = NTR1 (human) agonism; activation, % at 20 µM; 330,000 compounds, 0.17% hits; P30989; NTR1-U2OS beta-arrestin-GFP spot imaging, agonist mode; AID 493036;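 active = activation at or above 40% of the spot to cytoplasm intensity ratio, with at least 20 cells analyzed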;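 note: 0% = DMSO without peptide and 100% = 100 nM NTR1 peptide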
AI-2 QS modul = Vibrio harveyi AI-2 quorum sensing modulation; Vibrio harveyi JMH597 AI-2 luminescence/OD600 ratio, 9 h; hits give low values; strain lacks LuxN and CqsS sensors; 0 = neutral-control median; activity change, % at 7.5 µM; 300,000 compounds, 0.4% hits; AID 2094; in the data active = activity change below about -75%, passing the limit was not always enough;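 note: luminescence divided by OD600 gain over 9 h not by final OD600 alone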
SUMO Mot1 rescue = inhibitors of SUMOylation pathway: yeast Mot1-301 growth rescue; S. cerevisiae Mot1-301 growth rescue, ATP luminescence, 38.5C; percent above DMSO median, 100 means doubled; growth rescue, % at 18.8 µM; 320,000 compounds, 1% hits; AID 2716;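 active = every valid replicate shows activation above 250% relative to neutral control wells; inactive = the rest, any valid replicate at or below 250%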;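 note: OY570 slx delta 5 strain wells were the positive control but not used for scaling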
NR3A LBD binder = modulators (binders) of human NR3A ligand-binding domain; NR3A LBD differential scanning fluorimetry, Tm shift; 0% = protein alone, 100% = glycine-bound protein; Tm shift relative to glycine control, % at 25 µM; 340,000 compounds, 2.5% hits; AID 1259313;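 active = melting temperature shift of at least 10% of the positive control shift, at one fixed dose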
AHR activator = activators of human aryl hydrocarbon receptor. P35869. AHR-responsive luciferase reporter cells, luminescence. activation, % at 5 µM. 320,000 compounds, 2.5% hits; in the data active = activation above about 47%;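 note: 0% = vehicle wells and 100% = reference agonist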
Target sequence (P35869 whole entry, looked up): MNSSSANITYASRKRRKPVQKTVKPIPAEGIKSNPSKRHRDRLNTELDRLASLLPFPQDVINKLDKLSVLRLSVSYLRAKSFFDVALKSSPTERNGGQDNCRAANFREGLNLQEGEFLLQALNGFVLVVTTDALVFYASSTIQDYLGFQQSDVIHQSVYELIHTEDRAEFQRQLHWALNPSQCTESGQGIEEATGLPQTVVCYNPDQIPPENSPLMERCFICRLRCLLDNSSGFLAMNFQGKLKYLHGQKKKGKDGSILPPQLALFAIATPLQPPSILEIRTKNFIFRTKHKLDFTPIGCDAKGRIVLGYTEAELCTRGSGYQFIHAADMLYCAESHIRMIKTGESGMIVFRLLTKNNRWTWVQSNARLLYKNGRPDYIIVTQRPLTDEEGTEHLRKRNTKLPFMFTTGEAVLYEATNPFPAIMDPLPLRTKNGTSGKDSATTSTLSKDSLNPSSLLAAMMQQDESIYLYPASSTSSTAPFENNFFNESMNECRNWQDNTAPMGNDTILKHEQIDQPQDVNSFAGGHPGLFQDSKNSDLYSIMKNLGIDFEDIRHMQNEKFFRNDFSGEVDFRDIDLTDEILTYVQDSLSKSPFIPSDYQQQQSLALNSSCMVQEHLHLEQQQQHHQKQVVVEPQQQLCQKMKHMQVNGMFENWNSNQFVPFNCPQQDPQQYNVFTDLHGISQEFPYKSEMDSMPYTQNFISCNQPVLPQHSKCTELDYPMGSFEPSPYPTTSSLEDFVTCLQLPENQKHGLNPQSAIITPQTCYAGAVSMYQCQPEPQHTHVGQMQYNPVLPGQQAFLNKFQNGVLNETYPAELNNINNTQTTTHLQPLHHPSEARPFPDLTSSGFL
Cardio protect = protects H9c2 cardiomyocytes from peroxide injury | H2O2 injury protection, ATPLite, 2 h | protection from H2O2 cell death, % at 20 µM | AID 588492 | 360,000 compounds, 0.63% hits;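 active = compounds giving at least 50% protection of heart cells from peroxide-induced death in the single-dose screen, raw or plate-pattern-corrected value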;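 note: 0% = DMSO wells with peroxide and 100% = DMSO wells without peroxide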
* marks the source's active call; other numbers are inactive results; i = inactive; ? = inconclusive; . = no result given; + = active, no number. This is a sample that favours compounds with a hit; in the whole collection about 6.2% have one here.

SMILES	NTR1 ag	AI-2 QS modul	SUMO Mot1 rescue	NR3A LBD binder	AHR activator	Cardio protect
CC(=O)Nc1ccc(S(=O)(=O)N(C)c2ccc(O)cc2)cc1	-1	-5	7	1	1	-6
Cc1ccc2nc(C)cc(Nc3ccc4c(c3)OCCO4)c2c1	2	33	77	2	69*	2
CCC1CCCCN1C(=O)c1cc(COc2ccc(-n3cncn3)cc2)on1 (stereo not given)	0	25	-20	-1	3	-18
Cc1ccc(CNC(=O)c2ccc3c(=O)c(O)c(-c4ccc(C)cc4)[nH]c3c2)cc1	-3	10	-16	-4	8	59*
O=C(CN1c2ccccc2Sc2ccccc21)NNC(=O)Nc1ccc(Cl)cc1	17	13	-23	39*	3	1
c1ccc(N2CCOCC2)c(Nc2nc3ccccc3n3cnnc23)c1	8	-3	-7	-1	37	81*
COc1ccc(C2COC(=O)C2=N)c(NC(=O)c2ccc(Cl)cc2)c1 (stereo not given)	-2	30	-13	2	76*	4
CCC(=O)Oc1ccc(C(=O)Nc2cccc(C(=O)NCC(C)C)c2)cc1	1	0	+	-5	8	0
COc1ccc([N+](=O)[O-])cc1NC(=O)c1cncc(Br)c1	0	15	31	0	70*	-2
CCCC(=O)Nc1ccc(Cl)c(NC(=S)NC(=O)c2ccco2)c1	0	10	170	-4	53*	-4
CCc1ccc(C(=O)CSc2n[nH]c(C)n2)cc1	-1	26	-1	3	56*	0
CCOC(=O)c1sc(NC(=O)c2ccc(Cl)s2)cc1C	-1	10	-8	18*	-5	-6
CCOc1ccccc1C(=O)OCC(=O)NCc1ccc2c(c1)OCO2	0	.	4	0	2	2
CC(=O)Nc1cccc(N/C(N)=N/c2nc(C)cc(C)n2)c1	-1	-1	22	-1	46	2
O=C(Nc1ccc(Cl)cn1)c1ccccc1[N+](=O)[O-]	2	47	10	1	13	-4
COc1ccccc1C(=O)Nc1cccc(C(=O)c2ccccc2)c1	3	-1	5	-3	-7	6
c1cncc(Nc2nc(-c3ccncc3)cs2)c1	0	8	-8	-30	4	-1
c1ccc(-c2cccc(-c3ccccn3)n2)nc1	-1	-89*	6	1	-7	65*
CSc1ccc(/C=N/NC(=O)CNc2cccc3ccccc23)cc1	4	14	3	19*	26	-7
Cc1cc(C)c(NC(=O)C2CC(=O)N(C3CCCC3)C2)c(C)c1 (stereo not given)	0	.	4	0	-1	5
COc1cccc(S(=O)(=O)NCc2ccc(C(=O)Nc3ccc(C)cc3)cc2)c1	4	8	-2	17*	24	-2
O=C(NCCCN1CCOCC1)c1cc(-c2cccs2)on1	-1	-2	-8	1	19	0
COc1cc(/C=C/C(=O)OCC(=O)N2CCCCCC2)cc(OC)c1OC	.	.	.	.	.	0
COc1ccc(S(=O)(=O)N(C(=O)c2ccncc2)c2ccc(OC(=O)c3ccncc3)cc2)cc1	0	9	309*	0	1	7
CCCCc1cc(=O)oc2cc(OCC(=O)NCc3ccccn3)ccc12	2	.	322*	-2	38	-3
SMILES	NTR1 ag	AI-2 QS modul	SUMO Mot1 rescue	NR3A LBD binder	AHR activator	Cardio protect
Cc1ccc(C2(c3ccc(C)cc3)CC2C(=O)Nc2ccc([N+](=O)[O-])cc2O)cc1 (stereo not given)	20	43	-8	1	59*	-17
CCNC(=S)NNC(=O)c1cc(-c2cccc(OC)c2)nc2ccccc12	1	19	-22	-1	8	-12
Clc1ccc(OCc2nc(-c3ccccn3)no2)c(Br)c1	0	16	12	7	-2	-30
Cn1c(N)c(C(=O)CSc2nn(-c3ccc(F)cc3)c(=S)s2)c(=O)n(C)c1=O	3	.	-10	31*	0	-17
CSc1ccccc1N=Cc1nc(-c2ccccc2)oc1O	2	17	21	-6	6	9
CC(C)c1c(C(=O)N/N=C2\CCc3ccccc32)nnn1-c1nonc1N	0	15	3	10*	5	-4
CCOC(=O)c1c(C)n(C)c2ccc(OC)c(NC(=O)CN3CCC(C(=O)OCC)CC3)c12	3	26	-4	1	2	-3
CCN(CC)C(=O)c1c[nH]c2ccc(S(=O)(=O)Nc3cc(C)cc(C)c3)cc2c1=O	2	.	-13	1	1	4
O=C(/C=C/[C@H]1O[C@@H](n2ccc(=O)[nH]c2=O)[C@H](O)[C@@H]1O)NCC1CCCO1 (stereo not given in full)	.	.	.	.	.	-3
CCOc1ccc(S(=O)(=O)N2CCCC(C(=O)N3CCOCC3)C2)cc1C (stereo not given)	0	-1	1	2	0	-9
CSc1cccc(NC(=O)/C=C/c2ccccc2)c1	2	?	163	17*	16	-8
COc1ccccc1C(=O)Nc1sc2c(c1C(N)=O)CCCC2	2	17	99	35*	55*	5
CCN(/C=N/c1sc2c(c1C#N)CCCCC2)CC	0	-8	-22	1	57*	-20
COc1ccc(-c2cn3cccnc3n2)cc1NC(=O)C1CC1	-1	26	255	0	45	1
Cc1cc(C(C)(C)C)ccc1OCCn1ccnc1	-5	31	77	-3	50*	-24
Cn1cc(/C=C/c2cc[n+](C)cc2)c2cc(Cl)ccc21	.	0	-17	-2	47*	-10
CC[C@H](C)[C@H](NS(=O)(=O)c1ccc(C)cc1)C(=O)N1CCC(C(=O)N[C@H](C(=O)O)C(C)C)CC1	0	23	-7	-1	4	0
Cc1cc2oc(C(=O)Nc3ccc(S(=O)(=O)Nc4nccs4)cc3)cc(=O)c2cc1Cl	1	25	-1	17*	5	0
CN(CC(=O)Nc1ccc(Cl)cc1)C(=O)CNC(=O)c1cccs1	4	.	32	1	3	8
c1ccc(-c2cc3c(ccc4nonc43)nn2)cc1	1	11	-9	-4	48*	4
COc1ccc(-c2nnc3ccc(SCC(=O)Nc4nc5ccc(C)cc5s4)nn23)cc1OC	-1	18	39	14*	3	11
O=C(Nc1ccn(C2CCC(CO)O2)c(=O)n1)c1ccccc1 (stereo not given)	.	.	.	.	.	-2
O=C(Nc1ccc2[nH]ncc2c1)c1ccccc1Br	1	12	i	1	15	-10
